A selection: hits, their analogues and other compounds. The true share with any hit is near 4.2%.
S1P4 antagonist – S1P4 receptor antagonists, primary screen, cell-based. S1P4-expressing cells, antagonist mode, reporter read-out. inhibition, % at 4.98 µM. 220,000 compounds, 0.26% hits. AID 1510, 2009; in the data active means inhibition above about 29%;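 further: 0% = wells stimulated with agonist and 100% = vehicle wells without agonist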
Target sequence (O95977 whole entry, looked up): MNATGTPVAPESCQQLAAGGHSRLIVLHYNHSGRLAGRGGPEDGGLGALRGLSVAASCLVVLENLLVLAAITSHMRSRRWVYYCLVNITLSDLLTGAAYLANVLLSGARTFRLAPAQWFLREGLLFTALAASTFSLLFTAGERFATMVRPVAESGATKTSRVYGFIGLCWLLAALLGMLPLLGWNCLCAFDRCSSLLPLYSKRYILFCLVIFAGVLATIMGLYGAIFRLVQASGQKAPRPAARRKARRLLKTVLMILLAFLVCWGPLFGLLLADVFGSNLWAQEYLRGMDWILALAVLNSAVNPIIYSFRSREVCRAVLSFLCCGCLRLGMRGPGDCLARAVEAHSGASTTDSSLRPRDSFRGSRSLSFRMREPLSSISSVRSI
Hsp70 activator – Hsp70 transcriptional activators, primary screen, cell-based, HeLa, Hsp70 promoter luciferase, luminescence, 10 µM | HeLa Hsp70 promoter luciferase reporter; scaled: vehicle 0, proteasome-inhibitor control 100% | activation, % at 10 µM | 200,000 compounds, 0.04% hits;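 active means activation above the mean across all tested compounds plus 3 SD, cutoff set per campaign, cut at about 5.5% in these data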;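 further: 100% = MG132 at 30 µM as the positive control and 0% = DMSO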
CHOP inhibitor – inhibitors of CHOP promoter induction, primary screen, cell-based, unfolded protein response, luciferase reporter. AID 2732, 2010. 220,000 compounds, 3.8% hits. inhibition, % at 10 µM. CHO-K1 CHOP-promoter luciferase, tunicamycin-induced, 15-18 h;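 active means compounds that reduced the stress-induced luciferase reporter signal by more than about 70% of percent inhibition, limit read from the data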;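 further: 0% = tunicamycin plus vehicle and 100% = wells without tunicamycin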
S1P4 ag – S1P4 receptor agonists, primary screen, cell-based; Sphingosine 1-phosphate receptor 4 (Homo sapiens), O95977; S1P4-expressing cell line, agonist reporter assay; activation, % at 4.98 µM; 220,000 compounds, 0.35% hits; in the data active means activation above about 11%;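 further: 0% = DMSO vehicle and 100% = reference agonist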
The depositor's hits bear a star; / = no result shown.

SMILES	S1P4 antagonist	Hsp70 activator	CHOP inhibitor	S1P4 ag
CCN(CCCNC(=O)COc1cc(=O)n(C)c2ccccc12)c1cccc(C)c1	-11	0	43	0
CCOc1cc(/C=N\NC(=O)c2ccc(NC(=O)CC)cc2)ccc1OC(=O)c1ccccc1	-11	0	75*	0
COc1ccccc1OCCNC(=O)/C=C/c1ccc([N+](=O)[O-])cc1	-14	0	55	0
COCCn1c(=O)[nH]c(=O)c2c1nc(-c1ccc(-c3ccc(Cl)cc3[N+](=O)[O-])o1)n2Cc1ccccc1	2	0	41	0
CCc1cc2c(=O)c(-c3cnn(-c4ccccc4)c3)c(C)oc2cc1OCC(=O)Nc1cccc(C)c1	-20	0	94*	-1
CCC(c1ccccc1)c1nc(-c2ccccn2)no1 (stereo unspecified)	-17	0	-6	0
CC1=C(OC(=O)c2ccccc2)C(C)(C)C(c2ccccc2)OC1=O (stereo unspecified)	3	0	81*	-2
Cc1c(Cl)c(=O)oc2cc(OC(C)C)ccc12	-10	0	1	2
Cc1nc(N2CCN(C)CC2)c2sc(=S)n(C)c2n1	-12	0	74*	0
COc1ccc2c(c1)Cc1sc(NC(=O)c3cccs3)nc1-2	-19	0	74*	0
CCN(CC)C(=O)CS(=O)(=O)CC(=O)Nc1cc(OCCOC)c(Cl)cc1Cl	-6	0	13	1
O=C(N/N=C/c1cn(-c2cccs2)nc1-c1ccccc1)c1ccccc1O	1	0	22	-1
CC12c3ccccc3C(c3ccccc31)C1C(=O)N(c3cccnc3)C(=O)C12 (stereo unspecified)	-9	0	6	-1
O=C(COc1ccccc1/C=C\c1nc(O)c([N+](=O)[O-])c(=O)[nH]1)Nc1ccccc1	-4	0	-16	-1
Cc1cccc(NC(=O)CSc2nc3nc4c(cc3c(=O)n2-c2ccccc2)CCCC4)c1	-23	0	80*	3
CC(=O)c1ccc(NC(=O)COC(=O)c2c3c(nc4ccccc24)/C(=C\c2cccs2)CCC3)cc1	-14	0	77*	0
Cc1cc(/C=N/Nc2nc(N)ncc2[N+](=O)[O-])c(C)n1-c1ccccc1F	-19	/	80*	4
C=CCNC(=O)Nc1ccc2nc(C)sc2c1	-9	0	-1	2
CCOC(=O)C1=C(O)c2ccccc2C(=O)/C1=C\c1ccc(CC)cc1	7	0	87*	-3
O=C(NNC(=O)c1cccc(S(=O)(=O)N2CCc3ccccc32)c1)c1ccccc1	-13	0	73*	2
Cc1cc(NC(=O)CSc2nc(C(C)C)nc3sc4c(c23)CCCC4)no1	-20	0	77*	3
COc1ccc(-c2cn(-c3ccc(OC)cc3)c3[n+]2-c2ccccc2CC3)cc1	-17	0	14	3
Cc1ccc(/C=C/C(=O)c2ccccc(=O)c2O)cc1C	14	0	71*	0
S=C(NCc1cccc(Cl)c1)NC1CCCCC1	3	0	6	0
CC(C)(C)OC(=O)N/N=C\c1ccc(OC(=O)c2ccco2)cc1	13	0	-1	0
SMILES	S1P4 antagonist	Hsp70 activator	CHOP inhibitor	S1P4 ag
O=C(CSc1nc(C2CCCCC2)n(-c2ccccc2)n1)NCCN1C(=O)CSC1=O	-34	0	5	-1
Cc1ccc(S(=O)(=O)c2nc(Nc3nccs3)sc2Cl)cc1	-13	0	72*	0
Cc1cccc(OCC(=O)Nc2ccccc2-c2ccccc2)c1	-14	0	85*	2
Cc1cc(/C=C2\SC(=Nc3ccc(F)cc3)NC2=O)c(C)n1-c1ccc(S(N)(=O)=O)cc1	-24	0	77*	1
N#C/C(=C\c1c(Cl)cccc1Cl)c1nc2ccccc2o1	10	0	13	0
C=CCNC(=O)/C(C#N)=C/c1c(C)nn(-c2ccccc2)c1Cl	-21	0	-2	0
O=C(CCc1nc(-c2ccccc2)no1)Nc1cc(C(F)(F)F)ccc1Cl	-23	0	93*	-1
CCN=C(Nc1cccc(F)c1)SC1CC(=O)N(c2ccc(OC)cc2)C1=O (stereo unspecified)	0	0	90*	3
O=C(c1cc2c(s1)-c1ccccc1OC2)N1CCN(c2ccccc2)CC1	-10	0	83*	0
C=CCN1CCc2c(cc(O)c(O)c2Cl)C(c2ccccc2)C1 (stereo unspecified)	/	/	16	/
COc1ccc(-c2nc(-n3c(C)c(C(C)=O)c(C(C)=O)c3C)sc2C)cc1	-7	0	26	0
O=C(O)C1C2C=CC(CC2)C1C(=O)O (stereo unspecified)	-25	0	23	0
Cc1ccc(C(=O)CSc2nnc(-c3ccc4[nH]c(C)c(C)c4c3)o2)cc1C	-14	0	74*	2
O=[N+]([O-])c1ccc(O)c2ncccc12	-13	0	87*	0
Cc1sc2nc(SCC(=O)Nc3ccc(S(=O)(=O)NCCCC(=O)O)cc3)[nH]c(=O)c2c1C	5	0	21	-1
O=c1c2ccc(Cl)cc2nc(-c2cccc(C(F)(F)F)c2)n1O	-12	0	74*	0
Cc1ccc(S(=O)(=O)Nc2cc(=O)[nH]c(SCc3ccc(Cl)cc3)n2)cc1	-17	0	86*	1
Cc1ccc(-n2cc(C(=O)c3ccc(N4CCN(C)CC4)cc3)nn2)cc1Cl	-1	0	70*	0
CC(C)CC(NC(=O)C(CC(C)C)NC(=O)C(Cc1ccc(OCc2ccccc2)cc1)NC(=O)OC(C)(C)C)C(N)=O (stereo unspecified)	4	0	94*	0
CC(=O)c1cccc(CN2CCN(CCc3ccccc3)C(CCO)C2)c1 (stereo unspecified)	-4	0	1	0
O=C(COc1ccc(Cl)cc1Cl)N/N=C/CCc1ccccc1	-3	0	75*	1
O=C(Cn1cnc2ccccc2c1=O)Nc1ccc2c(c1)OCO2	0	0	-16	-1
CC(C)[C@H](NC(=O)OC(C)(C)C)c1nnc(SCC(=O)Nc2ccc(Br)cc2)o1	-4	0	73*	-1
FC(F)(F)c1cccc(N2CCN(Cc3ccoc3)CC2)c1	-22	0	45	0
CCOc1ccc(-c2[nH]ncc2Oc2ccccc2OC)c(O)c1	-8	0	82*	1
Cc1cccc2sc(NC(=O)C3CCN(S(=O)(=O)c4cc([N+](=O)[O-])ccc4Cl)CC3)nc12	-7	-1	70*	2
Cc1ccc(SCC(=O)NC(=O)NCc2ccccc2)c(C)c1	-17	0	81*	1
CCC(=O)Nc1ccc(NC(=S)NC(=O)c2cc3ccccc3o2)cc1	-1	0	9	-1
Cc1cc2ccccc2c(=O)n1CC(=O)NC1CCCCCC1	-3	0	44	0

Source: PubChem BioAssay
